# In PMC7862700, “An all-to-all approach to the identification of sequence-specific readers for epigenetic DNA modifications on cytosine”:
# Columns and labels:
# Experiment in all cases: DAPPL (digital affinity profiling via proximity ligation, sequencing); 10 mM Tris-HCl pH 7.5, 50 mM NaCl, 1 mM DTT, 4% glycerol, room temperature, 30 min; GST-TFs on glutathione beads, 16-mer random dsDNA library, 0.1% formaldehyde crosslink after washing; high values mean tight binding
# FEV = target: T1, FEV (Homo sapiens, UniProt Q99581 1-238); details: protein: recombinant; tags: N-terminal GST; dsDNA, one strand shown
# T1 sequence: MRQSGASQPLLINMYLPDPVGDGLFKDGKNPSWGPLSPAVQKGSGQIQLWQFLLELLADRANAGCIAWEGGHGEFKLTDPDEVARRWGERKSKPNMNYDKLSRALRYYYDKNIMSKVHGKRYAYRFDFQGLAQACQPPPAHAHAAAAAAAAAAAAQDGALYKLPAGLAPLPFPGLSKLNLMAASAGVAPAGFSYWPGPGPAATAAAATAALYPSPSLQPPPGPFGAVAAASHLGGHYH
# Method in brief: (§1)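 After expression in yeast as GST fusions, human transcription factors were bound to glutathione beads, DNA-barcoded and mixed with a tag-only sample. The pools were incubated with 200 nmole of a 16-mer random double-stranded DNA library in Tris/NaCl/DTT/glycerol buffer (30 min, room temperature), washed and crosslinked with 0.1% formaldehyde. Proximity ligation with BsaI/T4 ligase ran for 1 h at 37 °C, before PCR amplification and sequencing on an Illumina NextSeq500. Binding signal is a hexamer's read frequency for a factor divided by its frequency for the tag-only sample.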
# ETV5 = ETV5 (Homo sapiens, UniProt P41161 1-510); details: protein: recombinant; tags: N-terminal GST; dsDNA, one strand shown
# Method in brief: as §1
# HSF1 = HSF1 (Homo sapiens, UniProt Q00613 1-529); details: protein: recombinant; tags: N-terminal GST; chain copies: 3; dsDNA, one strand shown
# Method in brief: as §1
# SPIC = target: T2, SPIC (Homo sapiens, UniProt Q8N5J4 1-248); details: protein: recombinant; tags: N-terminal GST; dsDNA, one strand shown
# T2 sequence: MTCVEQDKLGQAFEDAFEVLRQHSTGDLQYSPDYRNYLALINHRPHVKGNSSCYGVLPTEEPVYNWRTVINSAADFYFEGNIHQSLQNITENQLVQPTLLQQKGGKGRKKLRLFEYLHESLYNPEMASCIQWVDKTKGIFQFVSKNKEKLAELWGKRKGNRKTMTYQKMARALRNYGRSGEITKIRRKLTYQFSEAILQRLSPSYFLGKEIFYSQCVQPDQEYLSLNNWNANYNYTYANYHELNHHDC
# Method in brief: as §1
# ELF4 = ELF4 (Homo sapiens, UniProt Q99607 1-663); details: protein: recombinant; tags: N-terminal GST; dsDNA, one strand shown
# Method in brief: as §1
# ELK4 = target: T3, ELK4 (Homo sapiens, UniProt P28324-2 1-405); details: protein: recombinant; tags: N-terminal GST; dsDNA, one strand shown
# T3 sequence: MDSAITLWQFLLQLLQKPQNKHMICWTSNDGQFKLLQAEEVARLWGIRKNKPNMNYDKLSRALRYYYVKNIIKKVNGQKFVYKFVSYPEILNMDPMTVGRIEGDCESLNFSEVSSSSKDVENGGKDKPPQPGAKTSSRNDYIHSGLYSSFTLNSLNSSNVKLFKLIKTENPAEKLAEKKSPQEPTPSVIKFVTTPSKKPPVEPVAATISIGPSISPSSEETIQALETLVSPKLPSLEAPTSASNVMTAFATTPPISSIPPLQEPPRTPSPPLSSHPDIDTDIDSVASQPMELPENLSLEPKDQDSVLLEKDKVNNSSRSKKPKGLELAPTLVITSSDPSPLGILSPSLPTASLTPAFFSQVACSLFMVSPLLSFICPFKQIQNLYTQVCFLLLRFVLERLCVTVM
# Method in brief: as §1
# ETV2 = target: T4, ETV2 (Homo sapiens, UniProt O00321 1-342); details: protein: recombinant; tags: N-terminal GST; dsDNA, one strand shown
# T4 sequence: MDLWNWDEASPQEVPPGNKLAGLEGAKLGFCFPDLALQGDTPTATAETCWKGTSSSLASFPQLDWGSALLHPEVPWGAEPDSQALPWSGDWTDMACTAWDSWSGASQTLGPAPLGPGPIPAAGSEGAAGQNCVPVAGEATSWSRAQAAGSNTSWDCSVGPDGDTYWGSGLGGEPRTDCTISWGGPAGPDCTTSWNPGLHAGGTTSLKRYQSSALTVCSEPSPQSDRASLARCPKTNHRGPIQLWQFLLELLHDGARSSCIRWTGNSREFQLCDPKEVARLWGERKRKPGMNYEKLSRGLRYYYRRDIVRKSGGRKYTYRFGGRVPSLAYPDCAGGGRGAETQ
# Method in brief: as §1
# ELF3 = target: T5, ELF3 (Homo sapiens, UniProt P78545 1-371); details: protein: recombinant; tags: N-terminal GST; dsDNA, one strand shown
# T5 sequence: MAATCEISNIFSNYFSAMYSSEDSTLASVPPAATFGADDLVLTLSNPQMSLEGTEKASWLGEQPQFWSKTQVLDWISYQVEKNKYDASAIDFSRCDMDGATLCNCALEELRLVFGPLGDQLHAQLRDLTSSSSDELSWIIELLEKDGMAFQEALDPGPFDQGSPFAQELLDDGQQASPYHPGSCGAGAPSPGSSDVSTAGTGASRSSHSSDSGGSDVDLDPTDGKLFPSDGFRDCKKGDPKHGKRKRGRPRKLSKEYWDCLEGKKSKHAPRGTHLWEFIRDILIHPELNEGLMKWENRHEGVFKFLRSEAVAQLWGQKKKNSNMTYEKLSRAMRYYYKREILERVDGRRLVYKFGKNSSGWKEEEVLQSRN
# Method in brief: as §1
# CRX = CRX (Homo sapiens, UniProt O43186 1-299); details: protein: recombinant; tags: N-terminal GST; dsDNA, one strand shown
# Method in brief: as §1
# ETV1 = ETV1 (Homo sapiens, UniProt P50549 1-477); details: protein: recombinant; tags: N-terminal GST; dsDNA, one strand shown
# Method in brief: as §1
# ERF = target: T6, ERF (Homo sapiens, UniProt P50548 1-548); details: protein: recombinant; tags: N-terminal GST; dsDNA, one strand shown
# T6 sequence: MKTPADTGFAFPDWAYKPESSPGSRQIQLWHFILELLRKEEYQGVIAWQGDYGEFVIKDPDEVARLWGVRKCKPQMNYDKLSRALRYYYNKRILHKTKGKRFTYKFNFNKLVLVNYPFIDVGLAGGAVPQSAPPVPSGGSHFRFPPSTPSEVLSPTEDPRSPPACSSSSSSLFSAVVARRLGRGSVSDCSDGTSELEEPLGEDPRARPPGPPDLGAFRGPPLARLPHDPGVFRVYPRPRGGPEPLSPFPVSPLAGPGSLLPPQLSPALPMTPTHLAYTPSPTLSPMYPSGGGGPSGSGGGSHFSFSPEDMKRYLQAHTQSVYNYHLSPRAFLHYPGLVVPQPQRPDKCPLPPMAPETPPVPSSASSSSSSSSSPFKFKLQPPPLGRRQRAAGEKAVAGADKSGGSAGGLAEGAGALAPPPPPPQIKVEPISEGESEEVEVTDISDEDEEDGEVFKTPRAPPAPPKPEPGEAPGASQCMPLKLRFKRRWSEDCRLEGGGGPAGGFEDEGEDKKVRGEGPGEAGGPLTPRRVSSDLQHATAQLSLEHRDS
# Method in brief: as §1
# ETV3L = target: T7, ETV3L (Homo sapiens, UniProt Q6ZN32 1-361); details: protein: recombinant; tags: N-terminal GST; dsDNA, one strand shown
# T7 sequence: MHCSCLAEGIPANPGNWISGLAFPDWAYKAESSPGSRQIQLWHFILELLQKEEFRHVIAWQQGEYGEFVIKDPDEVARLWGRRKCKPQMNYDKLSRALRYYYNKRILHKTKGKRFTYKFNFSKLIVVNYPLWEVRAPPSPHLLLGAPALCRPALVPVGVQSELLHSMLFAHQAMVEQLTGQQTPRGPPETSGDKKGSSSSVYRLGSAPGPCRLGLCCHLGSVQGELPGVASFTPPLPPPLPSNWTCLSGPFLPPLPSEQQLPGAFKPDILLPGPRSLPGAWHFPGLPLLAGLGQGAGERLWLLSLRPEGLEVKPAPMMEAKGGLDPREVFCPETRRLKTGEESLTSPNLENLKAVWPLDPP
# Method in brief: as §1
# ETS2 = target: T8, ETS2 (Homo sapiens, UniProt P15036 1-469); details: protein: recombinant; tags: N-terminal GST; dsDNA, one strand shown
# T8 sequence: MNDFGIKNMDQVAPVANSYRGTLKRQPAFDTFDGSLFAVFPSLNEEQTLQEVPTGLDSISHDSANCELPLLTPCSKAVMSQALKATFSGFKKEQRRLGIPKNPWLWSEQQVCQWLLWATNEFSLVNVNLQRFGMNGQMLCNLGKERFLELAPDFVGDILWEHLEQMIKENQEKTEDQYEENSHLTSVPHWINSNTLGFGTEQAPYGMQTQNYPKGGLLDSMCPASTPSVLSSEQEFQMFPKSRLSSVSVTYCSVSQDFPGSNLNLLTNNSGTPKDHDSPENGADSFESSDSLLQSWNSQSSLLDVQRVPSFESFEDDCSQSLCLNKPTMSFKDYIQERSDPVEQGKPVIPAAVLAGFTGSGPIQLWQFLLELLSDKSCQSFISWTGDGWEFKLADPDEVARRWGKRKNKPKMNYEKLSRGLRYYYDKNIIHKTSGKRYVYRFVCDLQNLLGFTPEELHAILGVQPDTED
# Method in brief: as §1
# SPDEF = target: T9, SPDEF (Homo sapiens, UniProt O95238 1-335); details: protein: recombinant; tags: N-terminal GST; dsDNA, one strand shown
# T9 sequence: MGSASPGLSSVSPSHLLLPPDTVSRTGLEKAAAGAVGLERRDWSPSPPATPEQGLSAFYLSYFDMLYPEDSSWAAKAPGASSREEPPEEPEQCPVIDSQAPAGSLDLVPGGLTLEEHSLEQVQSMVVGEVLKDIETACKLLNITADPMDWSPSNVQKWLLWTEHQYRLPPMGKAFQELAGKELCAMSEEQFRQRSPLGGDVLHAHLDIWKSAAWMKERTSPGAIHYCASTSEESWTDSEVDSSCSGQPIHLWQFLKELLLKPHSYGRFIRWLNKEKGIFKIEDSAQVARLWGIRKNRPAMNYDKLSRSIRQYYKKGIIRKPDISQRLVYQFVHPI
# Method in brief: as §1
# ETV7 = target: T10, ETV7 (Homo sapiens, UniProt Q9Y603 1-341); details: protein: recombinant; tags: N-terminal GST; dsDNA, one strand shown
# T10 sequence: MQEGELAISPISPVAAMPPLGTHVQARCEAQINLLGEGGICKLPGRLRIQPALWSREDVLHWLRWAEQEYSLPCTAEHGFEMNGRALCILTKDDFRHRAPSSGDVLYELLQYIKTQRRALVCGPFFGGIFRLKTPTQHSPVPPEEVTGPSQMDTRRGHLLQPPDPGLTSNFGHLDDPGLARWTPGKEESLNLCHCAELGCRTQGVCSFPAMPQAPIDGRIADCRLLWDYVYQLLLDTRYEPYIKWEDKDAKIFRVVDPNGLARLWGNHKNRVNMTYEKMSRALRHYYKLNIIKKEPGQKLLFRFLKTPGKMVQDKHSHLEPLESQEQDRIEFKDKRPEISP
# Method in brief: as §1
# ELF5 = target: T11, ELF5 (Homo sapiens, UniProt Q9UKW6-2 1-255); details: protein: recombinant; tags: N-terminal GST; dsDNA, one strand shown
# T11 sequence: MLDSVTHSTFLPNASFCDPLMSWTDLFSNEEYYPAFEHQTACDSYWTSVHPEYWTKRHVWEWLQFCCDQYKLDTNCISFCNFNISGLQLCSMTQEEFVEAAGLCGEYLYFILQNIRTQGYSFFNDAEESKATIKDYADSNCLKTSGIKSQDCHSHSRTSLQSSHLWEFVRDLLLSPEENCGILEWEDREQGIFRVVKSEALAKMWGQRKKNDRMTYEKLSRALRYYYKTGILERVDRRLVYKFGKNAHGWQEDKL
# Method in brief: as §1
# ETV3 = target: T12, ETV3 (Homo sapiens, UniProt P41162-2 1-143); details: protein: recombinant; tags: N-terminal GST; dsDNA, one strand shown
# T12 sequence: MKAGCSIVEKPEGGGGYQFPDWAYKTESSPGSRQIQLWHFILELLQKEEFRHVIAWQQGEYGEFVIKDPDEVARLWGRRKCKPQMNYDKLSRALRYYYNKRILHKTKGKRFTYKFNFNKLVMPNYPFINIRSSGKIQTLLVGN
# Method in brief: as §1
# ETV6 = ETV6 (Homo sapiens, UniProt P41212 1-452); details: protein: recombinant; tags: N-terminal GST; dsDNA, one strand shown
# Method in brief: as §1
# Chain of HSF1 (Q00613 whole entry): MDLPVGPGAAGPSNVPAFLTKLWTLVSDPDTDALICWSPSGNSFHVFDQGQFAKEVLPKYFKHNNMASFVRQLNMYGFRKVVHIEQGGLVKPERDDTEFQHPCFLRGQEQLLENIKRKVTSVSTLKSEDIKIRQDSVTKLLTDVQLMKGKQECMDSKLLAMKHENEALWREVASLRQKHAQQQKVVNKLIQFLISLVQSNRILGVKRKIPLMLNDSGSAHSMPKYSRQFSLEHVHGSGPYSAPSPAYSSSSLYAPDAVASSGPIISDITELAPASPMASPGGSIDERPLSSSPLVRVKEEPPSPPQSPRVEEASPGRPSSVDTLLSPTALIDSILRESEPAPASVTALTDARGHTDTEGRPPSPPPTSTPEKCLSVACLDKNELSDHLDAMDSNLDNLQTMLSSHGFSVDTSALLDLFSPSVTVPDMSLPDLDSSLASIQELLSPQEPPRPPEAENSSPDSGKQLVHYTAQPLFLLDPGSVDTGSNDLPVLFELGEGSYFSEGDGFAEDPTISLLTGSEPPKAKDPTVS
# Chain of ETV1 (P50549 whole entry): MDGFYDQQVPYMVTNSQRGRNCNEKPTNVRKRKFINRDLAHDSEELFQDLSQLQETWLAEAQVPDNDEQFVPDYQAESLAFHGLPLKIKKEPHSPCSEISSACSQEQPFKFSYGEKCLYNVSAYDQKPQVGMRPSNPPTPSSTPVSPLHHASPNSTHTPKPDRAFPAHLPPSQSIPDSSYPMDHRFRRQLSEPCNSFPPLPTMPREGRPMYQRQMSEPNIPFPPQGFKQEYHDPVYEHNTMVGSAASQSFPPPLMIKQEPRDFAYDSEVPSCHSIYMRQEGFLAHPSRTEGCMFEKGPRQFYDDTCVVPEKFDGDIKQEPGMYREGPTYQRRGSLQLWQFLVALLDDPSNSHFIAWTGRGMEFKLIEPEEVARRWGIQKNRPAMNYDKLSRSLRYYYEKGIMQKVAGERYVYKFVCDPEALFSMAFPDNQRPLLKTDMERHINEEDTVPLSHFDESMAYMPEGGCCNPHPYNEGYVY
# Chain of ETV6 (P41212 whole entry): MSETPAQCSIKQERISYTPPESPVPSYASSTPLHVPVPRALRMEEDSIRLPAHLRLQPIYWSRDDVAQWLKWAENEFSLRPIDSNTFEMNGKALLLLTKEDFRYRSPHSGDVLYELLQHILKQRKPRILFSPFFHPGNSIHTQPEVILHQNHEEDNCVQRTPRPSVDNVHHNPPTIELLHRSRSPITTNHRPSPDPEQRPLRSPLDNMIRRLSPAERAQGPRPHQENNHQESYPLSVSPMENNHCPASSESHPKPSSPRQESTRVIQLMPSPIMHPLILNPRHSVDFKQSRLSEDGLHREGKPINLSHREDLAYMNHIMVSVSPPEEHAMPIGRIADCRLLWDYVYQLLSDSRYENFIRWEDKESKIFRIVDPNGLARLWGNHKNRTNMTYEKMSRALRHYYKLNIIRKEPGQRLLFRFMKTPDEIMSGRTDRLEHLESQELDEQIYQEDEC
# Chain of ELF4 (Q99607 whole entry): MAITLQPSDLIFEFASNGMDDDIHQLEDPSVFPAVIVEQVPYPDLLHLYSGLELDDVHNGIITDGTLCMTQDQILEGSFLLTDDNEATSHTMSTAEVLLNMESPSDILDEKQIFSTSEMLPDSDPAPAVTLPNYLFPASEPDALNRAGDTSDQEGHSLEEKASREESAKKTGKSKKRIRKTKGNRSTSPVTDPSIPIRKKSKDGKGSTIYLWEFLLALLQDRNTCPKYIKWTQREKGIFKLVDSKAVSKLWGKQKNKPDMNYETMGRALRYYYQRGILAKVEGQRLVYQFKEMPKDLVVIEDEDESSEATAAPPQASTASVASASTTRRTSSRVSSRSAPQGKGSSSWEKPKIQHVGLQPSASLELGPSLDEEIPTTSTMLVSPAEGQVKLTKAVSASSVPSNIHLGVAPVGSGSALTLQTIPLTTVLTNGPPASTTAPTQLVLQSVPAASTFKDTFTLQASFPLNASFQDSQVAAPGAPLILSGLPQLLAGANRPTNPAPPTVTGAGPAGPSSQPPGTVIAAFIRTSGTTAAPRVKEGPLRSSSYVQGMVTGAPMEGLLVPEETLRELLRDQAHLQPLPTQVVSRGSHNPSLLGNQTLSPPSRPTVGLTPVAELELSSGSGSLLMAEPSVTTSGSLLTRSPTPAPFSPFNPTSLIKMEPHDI
# Chain of CRX (O43186 whole entry): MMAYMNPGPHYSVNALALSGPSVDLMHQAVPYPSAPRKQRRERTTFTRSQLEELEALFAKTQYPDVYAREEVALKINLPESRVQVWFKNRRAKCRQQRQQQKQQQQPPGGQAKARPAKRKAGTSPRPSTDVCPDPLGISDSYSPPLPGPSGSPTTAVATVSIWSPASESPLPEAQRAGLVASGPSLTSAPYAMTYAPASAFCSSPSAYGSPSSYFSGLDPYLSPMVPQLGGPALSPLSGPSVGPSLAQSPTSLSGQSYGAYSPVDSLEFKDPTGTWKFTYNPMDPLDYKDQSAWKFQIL
# Chain of ETV5 (P41161 whole entry): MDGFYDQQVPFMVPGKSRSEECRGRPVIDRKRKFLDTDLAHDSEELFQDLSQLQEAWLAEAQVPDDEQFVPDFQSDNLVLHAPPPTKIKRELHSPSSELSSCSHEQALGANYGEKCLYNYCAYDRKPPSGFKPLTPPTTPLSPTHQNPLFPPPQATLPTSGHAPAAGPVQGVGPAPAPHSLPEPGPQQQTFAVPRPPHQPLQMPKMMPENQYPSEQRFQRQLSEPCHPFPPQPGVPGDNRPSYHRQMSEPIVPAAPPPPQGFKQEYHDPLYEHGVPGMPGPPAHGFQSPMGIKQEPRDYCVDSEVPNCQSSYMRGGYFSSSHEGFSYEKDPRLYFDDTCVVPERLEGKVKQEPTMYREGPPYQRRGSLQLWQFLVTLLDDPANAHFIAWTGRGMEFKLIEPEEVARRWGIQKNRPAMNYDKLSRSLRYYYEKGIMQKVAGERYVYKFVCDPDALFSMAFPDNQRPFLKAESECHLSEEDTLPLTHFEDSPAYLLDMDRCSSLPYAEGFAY
sequence,measurement,setting,value
TGCCTC,binding signal,FEV,"1.32 fold enrichment (6-mer frequency, TF over GST control)"
same,binding signal,ETV5,"1.37 fold enrichment (6-mer frequency, TF over GST control)"
same,binding signal,HSF1,"1.14 fold enrichment (6-mer frequency, TF over GST control)"
same,binding signal,SPIC,"1.4 fold enrichment (6-mer frequency, TF over GST control)"
same,binding signal,ELF4,"1.34 fold enrichment (6-mer frequency, TF over GST control)"
same,binding signal,ELK4,"1.28 fold enrichment (6-mer frequency, TF over GST control)"
same,binding signal,ETV2,"1.3 fold enrichment (6-mer frequency, TF over GST control)"
same,binding signal,ELF3,"1.52 fold enrichment (6-mer frequency, TF over GST control)"
same,binding signal,CRX,"1.06 fold enrichment (6-mer frequency, TF over GST control)"
same,binding signal,ETV1,"1.24 fold enrichment (6-mer frequency, TF over GST control)"
same,binding signal,ERF,"1.4 fold enrichment (6-mer frequency, TF over GST control)"
same,binding signal,ETV3L,"1.32 fold enrichment (6-mer frequency, TF over GST control)"
same,binding signal,ETS2,"1.22 fold enrichment (6-mer frequency, TF over GST control)"
same,binding signal,SPDEF,"1.39 fold enrichment (6-mer frequency, TF over GST control)"
same,binding signal,ETV7,"1.35 fold enrichment (6-mer frequency, TF over GST control)"
same,binding signal,ELF5,"1.4 fold enrichment (6-mer frequency, TF over GST control)"
same,binding signal,ETV3,"1.39 fold enrichment (6-mer frequency, TF over GST control)"
same,binding signal,ETV6,"1.36 fold enrichment (6-mer frequency, TF over GST control)"
